The source made the active and inactive calls. The calls were made as follows: active = hit-call score of the fitted dose curve at least 0.9, where 1 is the maximum; inactive = score below 0.9.

Read-out in this assay: Pro-epidermal growth factor (Homo sapiens) (UniProt P01133)
The assay can be described thus: LTEA_HepaRG_EGF: Life Technologies and Expression Analysis (LTEA) Assay for Epidermal growth factor (EGF) using HepaRG (AID 2283489). Particulars: mRNA level, 48 h; actives raise or lower the signal. The protocol: LTEA_HepaRG is a cell based, multiplexed-readout assay that uses HepaRG, a human liver cell line, with measurements taken at 48 hours after chemical dosing on a 96-well plate.LTEA_HepaRG_EGF is one of 102 assay component(s) measured in the LTEA HepaRG cell culture assay. It is a marker of Cell proliferation, survival, death.Data from the assay component LTEA_HepaRG_EGF was analyzed into 1 endpoint. This assay endpoint, LTEA_HepaRG_EGF, was analyzed with bidirectional fitting relative to DMSO as the negative control and baseline of activity. Using a type of inducible reporter, measures of mRNA induction for gain or loss-of-signal activity can be used to understand regulation of transcription factor activity. To generalize the intended target to other relatable targets, this assay endpoint is annotated to the growth factor intended target family, where the subfamily is EGF-like domain.
A total of 1060 chemcials from the ToxCast library were tested in eight-point concentration-response experiments. Cell culture and cytotoxicity assays were conducted at Thermo Fisher Scientific's Custom Services facility (Madison, WI). A single lot of human HepaRG cells (Thermo Fisher Scientific, Frederick, MD) was used for the cell culture experiments. 96-well format collagen type I coated plates of human HepaRG cells were prepared using established methods. Briefly, cryopreserved HepaRG cells were thawed, plated at a density of approximately 100,000 cells/well in HepaRG Thaw, Plate, and General Purpose media (HPRG770, Thermo Fisher Scientific), and incubated for 48 hours. 0.5% DMSO was selected as vehicle control to balance the requisite need of DMSO in HepaRG cultures to maintain differentiation (for example, baseline metabolism, proportions of hepatocytes vs. cholangiocytes), while enabling further hepatic receptor pathway activation (for example, PXR and CAR) in response to chemical exposure. 48 hours after plating, the culture medium was replaced with HepaRG Serum-Free Incudtion Media. Cells were exposed to each test chemical in duplicate and maintained in CO2 incubators for another 48 hours. Chemical plates were thawed to room temperature and 200x concentrations of treatment groups were prepared. 8-point conentration-reponse curves were made with the highest exposure at 100 uM, followed by half-log dilutions, all in 0.5% DMSO. Each test plate contained variouse controls, induction positive controls (1mM phenobarbital), cytotoxicity positive controls ([…] aflatoxin B1), vehicle controls (0.5% DMSO), and total lysis controls (0.5% DMSO). Cell morphology images were taken using an Essen IncuCyte FLR automated microscope, with six 96-well plates imaged in about 24 minutes. Images were captured and exported and JPEG files. Spent culture media was transfered to black-well plates for the LDH assay, and remaining media was sorted at -80 C for later use. Cells were treated with RLT buffer and frozen until shipped for gene expression analysis. Total RNA was isolated from the cell suspension in 75 uL of Buffer RLT (Qiagen, Germantown, MD 20874) by Quintiles/Expression Analysis (Durham, NC) using a custom isolation procedure. Total RNA from each plate well was transferred to a preamplification plate. Fluidigm's 96.96 Dynamic ArrayTM (Fluidigm, Amsterdam, the Netherlands) technology was used for gene expression analyses by quantitative reverse transcription polymerase chain reaction (qRT-PCR, performed by Quintiles/Expression Analysis, Durham, NC)89. Standard TaqManTM Assays (Applied Biosystems/ThermoFisher Scientific, Foster City, CA) were used to assess the expression of 93 genes selected based on their selectivity and sensitivity to important hepatic receptors known to be modulated by environmental chemicals; importance in human hepatocyte functionality; and hepatotoxicity. […]
Take `CN(C)c1ccc(Cc2ccc(N(C)C)cc2)cc1`: the compound was classed as inactive. As to `CCOC(=O)COc1ccc2c(c1)CC(NCC(O)c1cccc(Cl)c1)CC2` (stereo not given), the compound was classed as inactive.

Regarding `COC(=O)c1c(Cl)c(Cl)c(C(=O)OC)c(Cl)c1Cl`, the outcome was inactive.

Consider `CCN(C(=O)c1cc(C)cc(OC[C@H](C)Nc2ccncc2)c1)C(C)C`, for which the result was inactive. The same measure, in the same setting: under `Nc1nc2ncc(CNc3ccc(C(=O)N[C@@H](CCC(=O)O)C(=O)O)cc3)nc2c(=O)[nH]1` stands “inactive”; under `CC(O)CN(CCN(CC(C)O)CC(C)O)CC(C)O` (stereo not given), “inactive”; under `Oc1ccc2c(c1)-c1ccccc1C2`, “inactive”. As to `Cc1c(-c2cccnc2)c2ccccc2n1CCCCC(=O)O`, the compound was classed as inactive. Turning to `O=C(O)c1cccc(N(Cc2cccnc2)c2ccc(OC(F)F)c(OC(F)F)c2)c1`, the result was inactive. Consider `Nc1cccc(N)c1`, for which the result was inactive. On to `O=C(CCCCCCCCc1cccnc1)N1CCC(C=C(c2ccccc2)c2ccccc2)CC1`, for which the compound was called inactive. Consider `O=C(O)c1cccc(Oc2ccccc2)c1`, for which the outcome was inactive. Still for that read-out and setting: under `COCCOc1cc2cc(C(=O)NC3CCN(C(C)C)CC3)n(CC(=O)Nc3ccc(Cl)cn3)c2cn1` stands “inactive”. With `COC(=O)CC(=O)OC`, the result was inactive.

Turning to `C1N2CN3CN1CN(C2)C3`, the compound was called inactive. For `CCOC(=O)CC(CC(=O)OCC)(OC(C)=O)C(=O)OCC`, the call was inactive. Still for that read-out and setting: under `CCCCCCCCCCCCc1ccccc1` stands “inactive”.

Consider `Cc1ccc(C)c(O)c1`, for which the result was inactive. On the same count and under the same terms, as for `CCCCC(CC)COC(=O)CCCCCCCCC(=O)OCC(CC)CCCC` (stereo not given), the entry is “inactive”; as for `C1=CCCC=CCCC=CCC1`, “inactive”; as for `C[C@](N)(Cc1ccc(O)c(O)c1)C(=O)O`, “inactive”. Same read-out and setting: as for `CC(=O)OC[C@H]1O[C@@](COC(C)=O)(O[C@H]2O[C@H](COC(C)=O)[C@@H](OC(C)=O)[C@H](OC(C)=O)[C@H]2OC(C)=O)[C@@H](OC(C)=O)[C@@H]1OC(C)=O`, the entry is “inactive”. Consider `COc1ccc2sc(C(=O)Nc3nnn[nH]3)c(OC(C)C)c2c1`, for which the half-maximal activity concentration (AC50) (usually the concentration giving half of the maximal activity seen) is 22 µM (active). `COC(=O)c1ccccc1O`: the result was inactive.

Turning to `CCC(C)(C)C(=O)O[C@H]1C[C@@H](C)C=C2C=C[C@H](C)[C@H](CC[C@@H]3C[C@@H](O)CC(=O)O3)[C@H]21`, the result was inactive. On the same count and under the same terms, as for `CCOCCO`, the entry is “inactive”; as for `NC(=O)NO`, “inactive”. Same read-out and setting: as for `CC(C)=CCCC(C)=CC=O`, the entry is “inactive”; as for `CC(C)=CCCC(C)CCO` (stereo not given), “inactive”.

For the compound `CCOCCOCCOCCO`, the result was inactive. On the same count and under the same terms, under `O=C(NS(=O)(=O)/C=C/c1ccccc1)c1ccc(F)cc1Cl` stands “inactive”; under `CC(C)CCCCCCOC(=O)c1ccc(C(=O)OCCCCCCC(C)C)c(C(=O)OCCCCCCC(C)C)c1`, “inactive”.

Take `CCn1nc(Cc2ccccc2)cc1C1CCN(C[C@H]2C[C@H](N(C)[C@@H](C(=O)O)C(C)C)C[C@@H]2c2cccc(F)c2)CC1`: the call was inactive.

As to `CC[C@H]1CC[C@H](NCc2cc3c(cc2OC)[C@H]2C[C@H]2C(=O)N3C)[C@H](c2ccccc2)N1`, the result was inactive. For `CCCC(=O)OCC`, the compound was classed as inactive. Same read-out and setting: as for `CCCCCCc1ccc(O)cc1O`, the entry is “inactive”.

On to `O=C(OC[C@H]1O[C@@H](OC(=O)c2cc(O)c(O)c(OC(=O)c3cc(O)c(O)c(O)c3)c2)[C@H](OC(=O)c2cc(O)c(O)c(OC(=O)c3cc(O)c(O)c(O)c3)c2)[C@@H](OC(=O)c2cc(O)c(O)c(OC(=O)c3cc(O)c(O)c(O)c3)c2)[C@@H]1OC(=O)c1cc(O)c(O)c(OC(=O)c2cc(O)c(O)c(O)c2)c1)c1cc(O)c(O)c(OC(=O)c2cc(O)c(O)c(O)c2)c1`, for which the call was inactive. On the same count and under the same terms, as for `O=C(O)CC(O)C(=O)O` (stereo not given), the entry is “inactive”; as for `O=C(O)CCN(C1(C(=O)NO)CCCC1)S(=O)(=O)c1ccc(Oc2ccc(F)cc2)cc1`, “inactive”. With `O=P(OC(CCl)CCl)(OC(CCl)CCl)OC(CCl)CCl`, the half-maximal activity concentration (AC50) was 88.8 µM (active).

These data come from PubChem BioAssay (EPA / NIEHS).
